Compounds with a hit are over-represented: about 3.6% of the library has one in this group of screens.
A3A deaminase – human APOBEC3A DNA deaminase inhibition; P31941; inhibition, % at 20 µM; recombinant A3A, FAM/TAMRA ssDNA deamination fluorescence; 330,000 tested, 0.41% active; AID 493011;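 active = at least 40% inhibition at 20 µM here, with at most 30% in a related deaminase screen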
Target sequence (P31941 whole entry, looked up): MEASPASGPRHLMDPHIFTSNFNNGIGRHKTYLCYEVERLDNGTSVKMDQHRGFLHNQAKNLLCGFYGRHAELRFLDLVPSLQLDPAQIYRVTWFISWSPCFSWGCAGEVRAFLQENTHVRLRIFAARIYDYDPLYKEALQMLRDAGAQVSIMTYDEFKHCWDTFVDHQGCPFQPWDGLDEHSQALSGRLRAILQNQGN
APOBEC3G inh – inhibitors of human APOBEC3G DNA deaminase | 330,000 tested, 0.28% active | recombinant A3G, ssDNA deamination FAM/TAMRA fluorescence | Q9HC16 | inhibition, % at 20 µM;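 active = inhibition of at least 40% at 20 µM, with no more than 30% in the related APOBEC3A deaminase screen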
esBAF inh – blocks esBAF chromatin remodeling in mouse ES cells; Bmi1-luciferase knock-in reporter, 24 h; 100% = twice the neutral-well signal; reporter increase, % at 12.5 µM; 350,000 tested, 2% active; AID 602393; in the data active = activation above about 40%; inconclusive = no clear call, values can overlap the other calls;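 note: a rise in the Bmi1 reporter signal indicates esBAF inhibition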
Wnt act – activators of Wnt/beta-catenin signaling; Wnt/beta-catenin reporter cell assay, activator, plate reader; activation, % at 9.35 µM; 300,000 tested, 1.2% active; AID 743398; in the data active = activation above about 30%, passing the limit was not always enough; inconclusive = no clear call, values can overlap the other calls
PHOSPHO1 inh – PHOSPHO1 (human) inhibition; recombinant PHOSPHO1, absorbance phosphatase assay; inhibition, % at 13.3 µM; 290,000 tested, 1.1% active; in the data active = inhibition above about 60%
Target sequence (Q8TCT1 whole entry, looked up): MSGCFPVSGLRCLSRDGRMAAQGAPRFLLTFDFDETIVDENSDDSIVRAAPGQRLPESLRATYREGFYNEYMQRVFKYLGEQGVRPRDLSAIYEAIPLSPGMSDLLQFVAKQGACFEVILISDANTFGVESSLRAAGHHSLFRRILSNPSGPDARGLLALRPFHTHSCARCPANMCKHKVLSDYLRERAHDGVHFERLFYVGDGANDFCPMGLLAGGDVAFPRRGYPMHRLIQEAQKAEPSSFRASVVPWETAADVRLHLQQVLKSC
MITF act – activators of MITF-driven TRPM1 promoter activity in SK-MEL-5 cells | SK-MEL-5 TRPM1-promoter luciferase, 24 h; % of positive control, neutral wells = 0 | activation, % at 12.5 µM | 300,000 tested, 0.75% active;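 active = mean activation of at least 80% with every replicate also reaching 80%; inconclusive = mean reaches 80% but some replicate falls short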
Numbers stand for hits; n = inactive; u = inconclusive; x = no result shown.

SMILES | A3A deaminase | APOBEC3G inh | esBAF inh | Wnt act | PHOSPHO1 inh | MITF act
C[C@@H]1CN([C@H](C)CO)C(=O)c2cc(C#CC3(O)CCCC3)cnc2O[C@H]1CN(C)Cc1cccnc1 | x | x | n | x | x | x
Cc1ccccc1-n1c(-c2ccc3ccccc3n2)n[nH]c1=S | n | n | n | n | 71 | n
CCN(CC(=O)Nc1ccc(NC(C)=O)cc1)C(=O)/C=C/c1ccccc1 | n | n | x | n | x | n
CCCSc1nc2c(c(=O)[nH]c(=O)n2C)n1CC(O)COc1ccccc1 (stereo unspecified) | n | n | x | n | n | n
O=C(COc1ccc(Br)cc1Cl)NC1CCCCC1 | n | n | x | n | n | 88
O=C(C[C@@H]1C[C@@H]2c3cc(NS(=O)(=O)c4ccccc4)ccc3O[C@@H]2[C@H](CO)O1)N1CCCCC1 | x | x | n | x | x | x
N/C(=N\OC(=O)C1CCCCC1)c1ccncc1 | n | n | x | x | n | n
OCC1OC(n2ccc3c(SCc4ccccc4)ncnc32)C(O)C1O (stereo unspecified) | x | x | 88 | 32 | x | n
CCC(=O)N1CCc2nc(-c3ccccc3)sc2C1 | n | n | 46 | n | x | 84
C[C@H]1CN([C@@H](C)CO)C(=O)Cc2cc(N(C)C)ccc2O[C@@H]1CN(C)C(=O)NC1CCCCC1 | x | x | n | x | x | x
CN(C)c1ccc(/C=C/C(=O)c2ccccc2)cc1[N+](=O)[O-] | n | n | 62.2 | 33.9 | n | n
CCCNC(=O)c1cc(Cl)c(NC(=O)C2=C(C)OCCS2)cc1OC | n | n | n | n | n | n
COc1ccc(-c2ccc(CCC(=O)O)n2NC(=O)c2ccc(O)cc2)cc1 | n | n | x | n | 63 | n
N/C(=N\OC(=O)c1ccc2ccccc2c1)c1ccncc1 | n | n | x | 33.9 | n | u
CCCOc1ccc(C(=O)NC(=S)Nc2nc3ccc(C)cc3s2)cc1 | x | x | x | x | n | x
C[C@@H]1CCCCO[C@H](CN(C)C(=O)C2CCCCC2)[C@H](C)CN([C@@H](C)CO)C(=O)c2cc(NC(=O)c3ccccc3)ccc2O1 | x | x | n | x | x | x
CCOC(=O)C1CCN(C(=O)c2ccc3c(c2)NC(=O)/C(=C\c2ccc(C)cc2)S3)CC1 | n | n | n | n | 70.0 | n
Cc1ccccc1-n1c(-c2ccco2)n[nH]c1=S | n | n | x | n | n | n
Cc1cc(C)n(-c2cc(C(C)(C)C)nc3c(-c4ccccc4)cnn23)n1 | n | n | x | 55.9 | n | 120.9
COc1cc2c(C(=O)N3CCN(C)CC3)c(C)oc2cc1Br | n | n | n | x | n | n
O=C1CCN(Cc2ccccc2)CCN1CCSc1ccccc1 | n | n | 61 | n | n | n
CCCCC(=O)Nc1nc(C)c(-c2csc(Nc3cc(OC)ccc3OC)n2)s1 | n | n | n | n | 69.5 | n
c1ccc(CSc2nnc(-c3c[nH]c4ccccc34)o2)cc1 | n | n | 53.4 | n | n | n
O=c1nc2c(-c3ccccc3F)n[nH]n2c2ccccc12 | n | n | n | 36 | n | x
C[C@H](CO)N1C[C@H](C)[C@H](CN(C)C(=O)NC2CCCC2)Oc2ncc(-c3cccc(F)c3)cc2C1=O | x | x | n | x | x | x
SMILES | A3A deaminase | APOBEC3G inh | esBAF inh | Wnt act | PHOSPHO1 inh | MITF act
O=C(Cc1ccccc1)Nc1ccc2c(c1)CCC2 | n | n | x | n | n | n
Cc1ccc(-c2nc3c(c(=O)c4ccccc4n3C)c(=O)n2-c2ccc(F)cc2)cc1 | n | n | x | n | n | n
O=C(Nc1ccc2c(c1)[C@@H]1C[C@@H](CC(=O)N3CCc4ccccc4C3)O[C@H](CO)[C@@H]1O2)C1CCOCC1 | x | x | n | x | x | x
CC(=O)Nc1cc(C(=O)OCC(=O)c2ccc(Cl)cc2Cl)ccc1C | n | n | n | x | n | x
CN1c2ccsc2C(O)=C(C(=S)Nc2ccc(F)c(Cl)c2)S1(=O)=O | n | n | x | x | 92.3 | n
Cn1cc(SCC(=O)Nc2ccc3c(c2)OCO3)c2ccccc21 | n | n | n | n | 72 | x
CN(C)c1ccc(/C=N/N2CCN(c3ccccn3)CC2)cc1 | n | n | x | 43.3 | n | x
CC(=O)n1nc(-c2ccco2)nc1N | n | n | n | x | n | n
CCOC(=O)c1ccc2[nH]c3ccccc3c2c1 | n | n | 62 | n | n | n
CCc1nc2cc3sc(CC)nc3cc2s1 | n | n | 76 | n | n | n
CCOc1cccc(C(=O)Nc2cccc(-c3nnc(-c4ccccc4)o3)c2)c1 | n | n | 43 | n | n | n
C[C@@H]1CN([C@@H](C)CO)C(=O)c2cc(NC(=O)Nc3ccc4c(c3)OCO4)ccc2O[C@@H](C)CCCCO[C@H]1CN(C)C(=O)Nc1ccccc1 | x | x | 66 | x | x | x
CNC(=O)C[C@@H]1CC[C@@H]2[C@@H](COc3ccc(NC(=O)C4CC4)cc3C(=O)N2C)O1 | x | x | n | x | x | x
CCOc1ccccc1NC(=S)NCc1ccccc1 | n | n | n | n | n | x
C[C@H]1CN([C@@H](C)CO)C(=O)c2cc(-c3ccccc3)cnc2O[C@H]1CN(C)Cc1ccccn1 | x | x | n | x | x | x
COc1cccc(C(=O)Nc2ccc(NC(=O)C3CCCCC3)nc2)c1 | n | n | n | n | n | n
COc1ccc(CN(C)C[C@@H]2Oc3c(NS(=O)(=O)c4ccc(Cl)cc4)cccc3C(=O)N([C@H](C)CO)C[C@@H]2C)cc1 | x | x | n | x | x | x
COCC(=O)Nc1ccc2c(c1)C(=O)N(C)[C@H]1CC[C@@H](CC(=O)NCC3CC3)O[C@@H]1CO2 | x | x | n | x | x | x
Cc1ccc(C(=O)Nc2cc3c(oc2=O)CCCC3=O)cc1 | n | n | x | 34 | n | x
O=C1C2C3C=CC(C3=C3CCCCC3)C2C(=O)N1c1ccccc1 (stereo unspecified) | n | n | n | n | n | n
CC(C)(C)C(=O)OC/C(N)=N/OC(=O)c1ccc(Cl)cc1 | n | n | x | n | n | x
Cc1ccc(-c2cc(-c3ccccc3Cl)[nH]n2)c(O)c1 | n | n | 52 | n | n | n
Cc1cc(C)nc(SC(C(=O)O)c2ccccc2)n1 (stereo unspecified) | n | n | x | n | n | n
O=C(COC(=O)c1ccccc1Cl)NCc1cccs1 | x | x | n | n | x | x
Cc1ccccc1Nc1nnc(SCC(=O)Nc2ccccc2[N+](=O)[O-])s1 | n | n | n | n | n | n
SMILES | A3A deaminase | APOBEC3G inh | esBAF inh | Wnt act | PHOSPHO1 inh | MITF act
O=c1c2cc(C(F)(F)F)ccc2sn1-c1ccccc1 | x | x | n | n | x | x
CCC1=NN(C(=O)c2ccccc2O)C(O)(c2ccccc2)C1 (stereo unspecified) | n | n | 87 | n | n | x
CCOC(=O)C1(C)C=C(Nc2cccc(OC)c2)C(=O)N1c1ccccc1 (stereo unspecified) | n | n | x | 43 | n | x
Nc1cc(Cl)ccc1C(=O)OCC(=O)NCc1cccs1 | n | n | 53 | n | x | n
Cc1cc(Cl)ccc1OCC(=O)NCc1ccncc1 | n | n | 62 | x | n | n
Cc1ccc(NN2C(=O)C=C(c3ccccc3)C2=O)cc1 | n | n | x | n | 61 | x
Cc1cccc(/C=N/Nc2nncc3ccccc23)c1 | n | n | n | n | n | n
